These sequences were tested against AKR1C4 (assay: pooled miR-30 sensor sort-seq; sequence = guide strand). Conditions: shRNA.
Further: reference of the scale not given here.

Sequence | sensor-assay potency score (higher = more potent)
AATCCATGACAACATATCGATA | -1.75
TTGCTAAGGCACAAAGAACTGG | -0.934
TTCATCTTTTGGTAGTGGCGTC | -0.396
AACATATCGATAATTTCTGTTT | -1.09
ATCATTTAGCTCTACACGCTGA | -0.425
TAAGGATGACATTCTACCTGGT | 0.727
ATATCCTCTGATGTCAACTGGA | -0.353
TAGAACTTTCATATCCTCTGAT | 0.539
TTGTGTTTCTTTGCTAAGGCAC | -0.225
TTCAGTGAGCTTTCCAAGGCTG | 0.323
TTTGTTTGTGTTTCTTTGCTAA | 0.179
TTGGTGACCTCTACAGCTCTGT | 0.122
TATCCTCTGATGTCAACTGGAA | -0.803
TTTCATATCCTCTGATGTCAAC | -1.3
TTCTGTTTAGACCATCTAGAAC | -1.64
TACTTTTCCATTTTCATCTTTT | -0.351
TTATTGTATAAATAAGCAGAAT | -1.48
TTGGTAGTGGCGTCTCACCTGG | -0.771
TAGACCATCTAGAACTTTCATA | -0.398
TGGATAATCAGGATGGTCCATA | -1.08
TTGTTTGTGTTTCTTTGCTAAG | -1.47
AAAACCTGGATGTTCTCTCTGA | 0.359

From the OligoGym collection
